A selection: hits, their analogues and other compounds. The true share with any hit is near 7.3%.
SMN2 splice enh: enhancers of SMN2 splice variant expression; hit rate 2.8% among 210,000; HEK293 SMN2-luciferase splicing reporter, luminescence, 30-36 h; Potency, µM (titrated, usually from 46.1 µM), for inactives: at the top dose activity change, positive = activation, most hits filed as activators; further: % of control where 0% means no effect; nearly all actives have a fitted effect of over 55% in size
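HEK293 cells carry an SMN2 […]–luciferase reporter in which exon 7 inclusion puts luciferase in frame. Cells were plated 10-12 h before compound addition, then incubated 30-36 h at 37C. ONE-Glo luminescence was read; sodium butyrate at 4.5 mM final served as control.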
Rab9 promoter act: activates the Rab9 promoter; Huh7 Rab9 promoter-luciferase reporter, luminescence, 24 h; Potency, µM (highest dose often 9.22 µM), inactives show at the top dose activation, negative = inhibition, most hits filed as activators; hit rate 2.8% among 320,000; further: % of control where 0% means no effect; nearly all actives have a fitted effect of over 60% in size
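Rab9 promoter-driven luciferase in stably transfected Huh7 cells; 1500 cells/well rested 2 h, exposed to compound in DMSO for 24 h at 37 °C, 5% CO2. Luminescence read 10 min after adding luciferase reagent at ambient temperature.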
KinaseGlo FLuc: blocks Kinase-Glo luciferase, a counter-screen artifact; Kinase-Glo luciferase, ATP luminescence, 8 min; Potency, µM (highest dose often 38.3 µM), inactives show top-dose activity change, negative = inhibition, actives largely listed as inhibitors; hit rate 0.28% among 200,000; AID 1379; further: on the % scale 0 is the no-effect control and ±100 the full control effect; nearly all actives have a fitted effect of over 60% in size
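Substrate mix (final 50 mM imidazole pH 7.2, 50 mM KCl, 7 mM MgCl2, 10 uM ATP, 0.01% Tween 20, 0.05% BSA) plus pin-tool compound, then Kinase-Glo detection mix; 8 min ambient, luminescence read.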
NPC1 promoter act: activators of NPC1 promoter; Huh7 NPC1 promoter luciferase reporter, 24 h; Potency, µM (titrated, usually from 9.22 µM), inactives show at the top dose activation, actives largely listed as activators; hit rate 2.4% among 320,000; further: % of control where 0% means no effect; nearly all actives have a fitted effect of over 60% in size
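Luminescence from an NPC1 promoter-driven luciferase reporter in stably transfected Huh7 cells was measured after 24 h compound treatment at 37 °C, followed by 10 min ambient incubation with luciferase detection reagent.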
ELG1 genotoxic: genotoxicity induction in ELG1-luciferase HEK293T cells | hit rate 1.3% among 330,000 | HEK293T ELG1-luciferase reporter, luminescence, 16 h | Potency, µM (doses to about 46 µM), for the others: top-dose activity change, positive = activation, usual class: activators; further: % of control where 0% means no effect; nearly all actives have a fitted effect of over 60% in size
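ELG1-luciferase HEK293T cells, 2,000/well; compound pinned in; 16 hr, 37 °C, 5% CO2; ONE-Glo, 30 min RT; luminescence on CCD imager.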
FLuc counter: firefly luciferase modulation, counter-screen for miR-21 project; P08659; purified FLuc, Km substrates, luminescence inhibition; Potency, µM (highest dose often 57.5 µM), without a hit: at the highest dose activity change, negative = inhibition, actives largely listed as inhibitors; hit rate 6.9% among 360,000;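 further: plate controls were vehicle for no effect and reference inhibitor for full effect; nearly all actives have a fitted effect of over 55% in size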
Target sequence (P08659 whole entry, looked up): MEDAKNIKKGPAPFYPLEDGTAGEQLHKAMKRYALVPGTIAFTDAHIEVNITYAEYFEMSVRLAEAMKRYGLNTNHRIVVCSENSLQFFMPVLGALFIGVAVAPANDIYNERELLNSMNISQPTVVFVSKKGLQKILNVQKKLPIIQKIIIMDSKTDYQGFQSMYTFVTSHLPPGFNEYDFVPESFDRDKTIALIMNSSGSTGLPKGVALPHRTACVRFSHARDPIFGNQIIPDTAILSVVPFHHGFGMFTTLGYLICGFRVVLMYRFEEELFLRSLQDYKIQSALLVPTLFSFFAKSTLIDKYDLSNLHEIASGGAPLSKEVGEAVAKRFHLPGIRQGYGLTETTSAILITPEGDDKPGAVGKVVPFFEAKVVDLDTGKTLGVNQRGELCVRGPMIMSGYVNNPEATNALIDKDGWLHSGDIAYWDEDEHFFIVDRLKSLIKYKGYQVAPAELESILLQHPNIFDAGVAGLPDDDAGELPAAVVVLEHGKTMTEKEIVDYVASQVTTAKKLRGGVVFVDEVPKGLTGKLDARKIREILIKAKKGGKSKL
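Purified P. pyralis luciferase (10nM final) with 10uM D-luciferin and 10uM ATP (Km levels) in 50mM Tris acetate pH 7.5, 10mM Mg acetate, 0.01% Tween-20, 0.05% BSA; qHTS 6-point titration, ~60 µM downward; luminescence read.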
Active calls of the source: *; ? = inconclusive; . = no result given; [ ] = dose if it differs, or a comment. The call rests on the fitted dose curve; in most records, active means well fitted curve in the direction sought with a large enough effect; inconclusive means small, poorly fitted or top-dose-only effect, or another doubt; inactive means no such curve, though single readings can be large; an effect the other way counts as inactive or inconclusive. Potency means the concentration at half of the fitted maximal effect.

SMILES	SMN2 splice enh	Rab9 promoter act	KinaseGlo FLuc	NPC1 promoter act	ELG1 genotoxic	FLuc counter
Cc1cccc(C)c1NC(=O)c1cccc(COc2cc(Cl)ccc2Cl)c1	12.6µM*	15.6%	1.6%	15.1%	16.3%	-6.5%
CCOC(=O)c1ccc2nc(C)c(CC)c(Cl)c2c1	.	-12.6%	-3.1%	8.5%	-0.1%	?
Cc1ccc(NC(=O)COc2ccc3c(c2)CCC3)nc1	.	?	.	?	9.2µM*	9.53µM*
Cc1nc(NCCOc2ccccc2)sc1C(=O)Nc1ccccc1	.	?	.	2.82µM*	27.5%	?
COc1ccc(CCNC(=O)c2ccc(SC)cc2OC)cc1	-6.3%	-1.2%	-0.8%	-8.6%	-5.8%	-10.7%
CCOC(=O)Cn1c(=O)c2c(nc3n2CCN3c2ccc(C)cc2)n(C)c1=O	18.3%	-2.6%	-7.3%	1.0%	-5.7%	0.8%
Cc1ccc(N=C2C(=O)Nc3ccc(C)c(Br)c32)cc1	.	0.1%	.	2.4%	-2.6%	12µM*
Cc1ccc2nc(-c3ccc(NC(=O)C(F)(F)F)cc3)sc2c1	2.9%	.	.	.	.	0.477µM*
Cc1nc(-c2ccc3c(c2)OCCO3)cs1	?	3.16µM*	-6.7%	2.82µM*	?	21.3µM*
COc1ccc(N=C2C(=O)Nc3ccccc32)cc1	-3.6%	0.8%	-0.6%	1.3%	8.3%	-18.9%
O=C(CN1C(=O)COc2ccc(S(=O)(=O)N3CCCC3)cc21)NCCc1ccc(Cl)cc1	.	.	.	.	.	3.7%
N#C/C(=C\c1ccc(Cl)cc1)c1nc(-c2ccco2)cs1	21.5%	21.5%	2.2%	21.3%	12.8%	?
Cc1cccc(N=Nc2c(C)nn(-c3ccccc3)c2N)c1C	?	?	4.5%	24.5%	?	13.5µM*
Clc1ccc(-n2nnc(-c3cccnc3Cl)n2)cc1Cl	.	1.12µM*	.	1µM*	10.3µM*	1.35µM*
Cc1nc(-c2ccc3c(c2)CCC(=O)N3)cs1	.	?	.	?	?	16.9µM*
COc1ccc(C2=CC(c3cc(Br)ccc3F)n3c(nc4ccccc43)N2)cc1 (stereo unspecified)	.	.	.	.	.	4.26µM*
Cc1ccc(C2=NNC(c3cccc(F)c3)S2)cc1 (stereo unspecified)	1.58µM*	0.501µM*	-22.7%	0.562µM*	-23.1%	0.426µM*
COc1cccc(C2CC3(CC(C)(C)NC(=S)N3)Oc3cc(O)ccc32)c1 (stereo unspecified)	-36.0%	1.2%	0.8%	-0.7%	-2.4%	1.9%
Cc1cccc(NC(=O)CSc2nnc3c4ccccc4n(C)c3n2)c1	-11.9%	.	.	.	.	-0.8%
Cc1ccc(CSc2nc3ncccc3[nH]2)cc1	1.78µM*	0.794µM*	?	0.562µM*	23.5%	2.39µM*
CCNC(=O)NC(=O)C(C)OC(=O)C(C)(C)Oc1ccc(Cl)cc1 (stereo unspecified)	-7.9%	6.8%	-0.1%	-1.8%	-2.3%	1.5%
CCC(=O)Nc1cc(C(=O)OCC(=O)c2ccccc2Cl)ccc1C	.	3.55µM*	-4.3%	?	?	8.49µM*
CCOC(=O)c1sc(=NC(=O)c2ccc(S(=O)(=O)N(C)c3ccccc3)cc2)n(C)c1C	-9.2%	-1.8%	-5.4%	-2.2%	-8.9%	-0.5%
C=CCn1c(C)cc(C(=O)COC(=O)COc2ccccc2C#N)c1C	.	8.7%	.	-2.0%	8.3%	1.69µM*
Cc1cccc(/C(N)=N/OC(=O)Cc2cccc3ccccc23)c1	7.8%	2.0%	-0.7%	-0.3%	-2.7%	-0.4%
SMILES	SMN2 splice enh	Rab9 promoter act	KinaseGlo FLuc	NPC1 promoter act	ELG1 genotoxic	FLuc counter
COc1cc(/C=C(\C#N)C(=O)Nc2cccc(C(=O)O)c2)ccc1OCc1ccc(F)cc1	.	-1.4%	.	-0.9%	20.6µM*	-14.4%
CCOC(=O)Cc1nnc2c(Nc3ccc(C)cc3)nc3nonc3n12	0.6%	-7.0%	2.7%	4.0%	-2.1%	-1.4%
CCCn1nnnc1SCC(=O)c1ccc(NC(C)=O)cc1	-6.4%	15.6%	1.4%	0.6%	0.8%	-8.8%
O=c1[nH]c(Nc2nc3ccccc3o2)nc2c1CCCC2	3.55µM*	0.316µM*	2.3%	0.316µM*	?	1.51µM*
Cc1nc(SCC(=O)N2CC(=O)Nc3ccccc32)nc(C)c1C	6.3%	1.2%	2.1%	-2.4%	3.2%	-4.3%
COc1ccc(/C=C2\C(=O)OCc3cc(OC)c(OC)cc32)cc1OC	11.8%	-11.6%	3.4%	2.5%	18.1%	13.5µM*
O=C(N/N=C/c1ccccc1C(F)(F)F)c1ccc2nc[nH]c2c1	.	?	.	?	11.5%	?
CCc1noc(C)c1C(=O)OCC(=O)c1ccc(NC(C)=O)cc1F	.	.	.	.	1.9%	.
Cc1ccc(Cl)cc1NC(=O)c1ccc(NC(=O)CCC(=O)O)cc1	?	-1.4%	6.3%	1.4%	-2.1%	-1.6%
CNC(=O)c1ccc(NC(=O)c2ccc3c(=O)n4c(nc3c2)CCC4)cc1	.	1.0%	.	-2.3%	-0.5%	-10.0%
COc1cc(/C=C2\C(=O)N(c3ccc(NC(C)=O)cc3)N=C2c2ccccc2)ccc1O	4.6%	-5.9%	-11.7%	-0.6%	5.6%	16.9µM*
Cc1ccc(-n2nnc(-c3nccn3C)n2)cc1	.	0.355µM*	.	0.501µM*	1.83µM*	1.35µM*
COCCNS(=O)(=O)c1cc(F)ccc1OC	3.16µM*	-3.6%	1.5%	1.1%	-2.9%	0.5%
COCC(=O)Nc1ccc(OCc2ccccc2)cc1	12.6µM*	?	-2.3%	?	?	?
CCOc1cnc(-c2c(-c3c(Cl)cccc3Cl)noc2C)o1	-9.1%	2.2%	2.9%	-0.5%	1.0%	-2.1%
O=C1c2ccccc2-c2nc3ccccc3cc21	.	5.01µM*	.	3.55µM*	?	2.13µM*
Cc1cc(OCCN2CCCCC2)nc2ccccc12	8.1%	1.4%	-4.0%	-2.1%	1.6%	5.1%
CC1(C)OC2OC(COC(=O)c3ccc([N+](=O)[O-])cc3)C3OC(C)(C)OC3C2O1 (stereo unspecified)	-9.1%[1.84 µM]	-2.2%	-4.8%	1.7%	-1.1%	0.6%
Oc1ccccc1/C=N/Nc1ccccc1	-4.1%	25.5%	-8.4%	-3.5%	?	7.57µM*
CCN1CCN(CC(=O)Nc2nc3ccc(C)cc3s2)CC1	.	4.2%	.	2.8%	0.4%	1.3%
CCCC(=O)N1CCN(c2nc3ccc(F)cc3s2)CC1	.	.	.	.	.	10.7µM*
O=C1N/C(=N/NC(=O)c2cccc3ccccc23)S/C1=C\c1ccccc1OCc1ccccc1	-10.8%	-2.1%	-2.1%	-1.7%	0.6%	?
COc1ccc(C(=O)Nc2ccc(NC(=O)C3CC3)cn2)cc1	.	5.6%	.	-0.6%	7.2%	?
Cc1ccccc1NC(=O)c1[nH]cnc1C(=O)NN	.	-12.2%	.	-0.7%	-0.4%	6.2%
CCC(=O)Nc1sc(C(=O)Nc2ccccc2F)c(C)c1C(=O)OC	.	-0.1%	-3.0%	0.2%	-1.2%	7.57µM*

High-throughput results deposited in PubChem BioAssay by National Center for Advancing Translational Sciences (NCATS).
